Experiment: small-molecule microarray binders of probe aDKK1, primary screen, biochemical, biotinylated probe, 635/667 nm fluorescence (AID 1099);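 further: score merges 667nm spot fluorescence with signal to noise across triplicate slides; reference of the scale not given here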
Conditions: higher = more signal

SMILES	composite z-score
C=CCNC(=O)[C@H]1[C@@H]2C(=O)O[C@@H](c3ccccc3)[C@@H](c3ccccc3)N2[C@@H](c2ccc(O)cc2)[C@]12C(=O)N(C(=O)OCCOC)c1ccc(C#Cc3ccc(OC)cc3)cc12	-0.0387
O=C1OC[C@@H](c2ccccc2)n2cc(/C=C/c3ccccc3)cc21	-0.222
COc1c(C)cc(-c2nc(-c3ccccc3)c3c(c2C)CO[Si]3(C(C)C)C(C)C)cc1C	-0.141
C=C(CCCC)/C(=C/C[C@@H](OC(C)=O)c1cccc(OCCO)c1)c1cc(C(=O)OC)ccc1OC	-0.113
CC1CC/C=C\[C@H]2OC34C=CCN(C(C)C)C(=O)[C@H]3N(C(C)CO)C(=O)[C@@H]4C2C(=O)O1 (stereo partly specified)	-0.27
CCCCC(=C=CC[C@@H](O)c1ccc(OCCO)cc1)CCO	-0.0198
COc1ccc(C(=O)Nc2ccc(CN3C(=O)[C@]4(O[C@H](CC(=O)N(CCO)Cc5ccccc5)[C@@H]([Si](C)(C)c5ccc(OC)cc5)[C@@H]4C)c4ccccc43)cc2)cc1	-0.0522
COC(=O)[C@@]1(Cc2ccc(F)cc2)[C@H]2c3cc(C(=O)N(C)C)n(Cc4ccc(C(F)(F)F)nc4)c3C[C@H]2CN1C(=O)c1ccccc1	-0.154
O=C(NCCN1CCOCC1)[C@@H]1c2ccccc2C(=O)N(CC23CC4CC(CC(C4)C2)C3)[C@H]1c1ccc(CO)cc1	0.253
CO[C@H]1O[C@H](CO)[C@@H](OC(=O)Nc2cccc(F)c2)[C@H](OC(=O)Nc2ccc3c(c2)OCO3)[C@@H]1OC(=O)Nc1ccc2c(c1)OCO2	0.359
CN(C)CCCCCCNC(=O)[C@@H]1C[C@@H]2C(=O)N[C@@H](CCCC[N+](C)(C)C)C(=O)N2[C@@H]1c1cccc(OCCO)c1	0.116
